Reference: PubChem BioAssay AID720504 (National Center for Advancing Translational Sciences (NCATS), 2013)
About 10,000 (2.8%) of roughly 360,000 compounds were called active. Inconclusive results (about 4%) are left out. This is one part of a sample in which actives are shown more often than they occur. Calls come from the whole dose curve; as a rule, active = well fitted inhibition curve with a large enough effect; inconclusive = small, poorly fitted or top-dose-only effect; inactive = flat fitted curve, though single readings scatter.

Each compound was assayed against Serine/threonine-protein kinase PLK1 (Homo sapiens) (UniProt P53350) (assay: qHTS for Inhibitors of PLK1-PDB (polo-like kinase 1 - polo-box domain): Primary Screen). Conditions: Plk1 PBD binding of FITC phosphopeptide, fluorescence polarization.
Sequence of Serine/threonine-protein kinase PLK1 (Homo sapiens) (P53350 whole entry, looked up, the tested form may be a part): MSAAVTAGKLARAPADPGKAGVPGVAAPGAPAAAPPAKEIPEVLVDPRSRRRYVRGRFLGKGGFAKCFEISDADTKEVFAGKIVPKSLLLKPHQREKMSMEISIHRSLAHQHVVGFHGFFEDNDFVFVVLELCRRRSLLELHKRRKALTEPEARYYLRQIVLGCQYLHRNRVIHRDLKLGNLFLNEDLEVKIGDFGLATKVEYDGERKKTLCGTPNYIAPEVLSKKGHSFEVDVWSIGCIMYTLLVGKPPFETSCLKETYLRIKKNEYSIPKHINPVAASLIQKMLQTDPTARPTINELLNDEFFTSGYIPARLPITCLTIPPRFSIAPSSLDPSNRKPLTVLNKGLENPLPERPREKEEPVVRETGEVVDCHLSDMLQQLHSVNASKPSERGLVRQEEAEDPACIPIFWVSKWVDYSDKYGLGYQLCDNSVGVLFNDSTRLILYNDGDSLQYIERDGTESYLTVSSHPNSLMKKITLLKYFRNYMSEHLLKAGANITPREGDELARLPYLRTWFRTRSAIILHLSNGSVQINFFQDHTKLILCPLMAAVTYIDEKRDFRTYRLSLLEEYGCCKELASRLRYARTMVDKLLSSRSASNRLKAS
% is set by controls: 0 for no effect and ±100 for the full control effect; potency is the fitted concentration of half-maximal effect.
Note: nearly all actives have a fitted effect of over 65% in size.
Throughout, for max response, negative = inhibition: series mostly up to about 57 µM.

Question: Which max response, negative = inhibition does the source give for `Cc1cc(C(=O)N2CCCC2(C)C(=O)O)c(C)o1` (stereo not drawn) here?
Answer: The max response, negative = inhibition was -5.24% (inactive).

Question: How did the max response, negative = inhibition turn out when `COC(=O)C(NS(=O)(=O)c1ccc(F)cc1)c1ccccc1` (stereo not drawn) was run?
Answer: The max response, negative = inhibition was -18.8% (inactive).

Question: Which max response, negative = inhibition does the source give for `OC(c1ccc(F)cc1)c1ncc(-c2cccc(C(F)(F)F)c2)[nH]1` (stereo not drawn) here?
Answer: The max response, negative = inhibition was 1.19% (inactive).

Question: `CN(C)C(=O)c1cccc(-c2cnc3c(NC=O)cc(-c4ccc(C(=O)N5CCOCC5)cc4)cn23)c1` was tested. Which max response, negative = inhibition did it give?
Answer: The max response, negative = inhibition was -14.7% (inactive).

Question: How did the max response, negative = inhibition turn out when `Cc1nc(C(F)(F)F)ccc1C(=O)N1CCC1(C)C(=O)NS(=O)(=O)c1ccccc1` (stereo not drawn) was run?
Answer: Its max response, negative = inhibition is -4.71% (inactive).

Question: How did the max response, negative = inhibition turn out when `O=C(/C=C/NNC(=O)c1cccc(Br)c1)c1ccccc1` was run?
Answer: The max response, negative = inhibition was -5.78% (inactive).

Question: For `CCCCn1c(SCC(=O)N2CCOCC2)nc2c1c(=O)n(C)c(=O)n2C`, which max response, negative = inhibition is on record?
Answer: Its max response, negative = inhibition is -13.8% (inactive).

Question: With `O=C(Nc1ccc(Cl)cc1)c1csc([C@@H]2O[C@H](CO)[C@H](O)[C@H](O)[C@H]2O)n1` as the compound, how does the max response, negative = inhibition read?
Answer: Its max response, negative = inhibition is 2.4% (inactive).

Question: With `CCOC(=O)[C@]12CCCC=C1N(CCC1=CCCCC1)C(=O)[C@H](CC(=O)N1CCCCC1)C2` as the compound, how does the max response, negative = inhibition read?
Answer: Its max response, negative = inhibition is -0.904% (inactive).

Question: `Cc1ccc(Cc2c(-c3ccco3)nc3ccc(Cl)cn23)cc1` was tested. Which Potency did it give?
Answer: The Potency was 21.2 µM (active).

Question: `COc1ccc(-c2cc(C(=O)N3CCN(Cc4ccc5c(c4)OCO5)CC3)on2)cc1OC` was tested. Which Potency did it give?
Answer: Its Potency is 5.97 µM (active).

Question: Which Potency does the source give for `Cc1cccc(N2C(=O)CC(SC(N)=Nc3ccccc3)C2=O)c1` (stereo not drawn) here?
Answer: The Potency was 23.8 µM (active).

Question: With `Cn1c(=O)c(C(=O)Nc2ncccn2)c(O)c2ccccc21` as the compound, how does the Potency read?
Answer: Its Potency is 8.44 µM (active).

Question: For `COc1ccc(S(=O)(=O)N[C@@H]2C=C[C@@H](CC(=O)N3CCc4ccccc4C3)O[C@@H]2CO)cc1`, which max response, negative = inhibition is on record?
Answer: Its max response, negative = inhibition is -0.456% (inactive).

Question: How did the max response, negative = inhibition turn out when `Cc1c(C)c2ccc(OCC(=O)N3CCN(c4cccc(Cl)c4)CC3)cc2oc1=O` was run?
Answer: The max response, negative = inhibition was -4.22% (inactive).

Question: With `Cc1coc2c(O)cc3c(c12)OC1(N2CCCCC2)C(=O)NCCCC31` (stereo not drawn) as the compound, how does the Potency read?
Answer: Its Potency is 15 µM (active).

Question: How did the max response, negative = inhibition turn out when `O=C(NNS(=O)(=O)c1ccc(F)cc1)c1cnccn1` was run?
Answer: The max response, negative = inhibition was -1.36% (inactive).

Question: Which Potency does the source give for `CCCc1ccc(-c2c(C)sc(NC(=O)c3ccnn3C)c2C#N)cc1` here?
Answer: The Potency was 10.6 µM (active).

Question: Which max response, negative = inhibition does the source give for `CC(C)(C)CC(=O)Nc1nc(C(N)Cc2ccc(C(F)(F)F)cc2)cs1` (stereo not drawn) here?
Answer: Its max response, negative = inhibition is -8.43% (inactive).

Question: Which max response, negative = inhibition does the source give for `c1ccc2c(c1)nnn2-c1ccncc1` here?
Answer: The max response, negative = inhibition was -7.91% (inactive).

Question: With `O=C(Cc1ccccc1Cl)N1CCN(c2ccccn2)CC1` as the compound, how does the max response, negative = inhibition read?
Answer: The max response, negative = inhibition was -14.6% (inactive).

Question: With `O=C(NCC(O)c1nc2ccccc2[nH]1)c1ccc(Br)cc1` (stereo not drawn) as the compound, how does the max response, negative = inhibition read?
Answer: The max response, negative = inhibition was -3.2% (inactive).

Question: For `COc1ccc(-c2nnc(SCC(=O)Nc3cccnc3Cl)n2C)cc1`, which max response, negative = inhibition is on record?
Answer: Its max response, negative = inhibition is -2.41% (inactive).

Question: For `Cc1ccnc(SC2CC(=O)N(c3ccccc3)C2=O)n1` (stereo not drawn), which max response, negative = inhibition is on record?
Answer: The max response, negative = inhibition was -15.5% (inactive).

Question: Which max response, negative = inhibition does the source give for `CCCS(=O)(=O)NC(=O)C1(C)CCCN(C(=O)c2cccs2)C1` (stereo not drawn) here?
Answer: The max response, negative = inhibition was -11.7% (inactive).

Question: How did the max response, negative = inhibition turn out when `O=S1(=O)CC(N2CCN(Cc3ccccc3F)CC2)CN1Cc1cn(Cc2ccccc2)nn1` (stereo not drawn) was run?
Answer: Its max response, negative = inhibition is 0.233% (inactive).

Question: How did the Potency turn out when `Cc1nc([N+](=O)[O-])nn1C12CC3CC(CC(Br)(C3)C1)C2` was run?
Answer: The Potency was 4.74 µM (active).

Question: How did the max response, negative = inhibition turn out when `CCCCn1nnnc1C(c1cccc(OC)c1OC)N1CCN(C/C=C/c2ccccc2)CC1` (stereo not drawn) was run?
Answer: Its max response, negative = inhibition is -4.93% (inactive).

Question: For `Cc1ccc(F)c(S(=O)(=O)NC(=O)C2(C)CCN2C(=O)c2ccco2)c1` (stereo not drawn), which max response, negative = inhibition is on record?
Answer: The max response, negative = inhibition was -2.63% (inactive).

Question: `CCN(CC)S(=O)(=O)c1ccc(N(C)Cc2ccc(C(F)(F)F)cc2)nc1` was tested. Which Potency did it give?
Answer: The Potency was 29.9 µM (active).

Question: `COc1ccc(-c2cc(C(=O)NC(C(=O)O)C(C)C)c(C)o2)cc1OC` (stereo not drawn) was tested. Which max response, negative = inhibition did it give?
Answer: Its max response, negative = inhibition is -8.55% (inactive).

Question: How did the max response, negative = inhibition turn out when `Cc1ccc(-c2ccc(CN3C(C)C(=O)N(Cc4cn(CCC5OCCCO5)nn4)CCS3(=O)=O)cc2)cc1` (stereo not drawn) was run?
Answer: Its max response, negative = inhibition is -2.81% (inactive).

Question: With `CC(=O)c1cccc(-c2cnc3c(NC=O)cc(-c4ccc(N(C)C)cc4)cn23)c1` as the compound, how does the max response, negative = inhibition read?
Answer: Its max response, negative = inhibition is -10.2% (inactive).

Question: Which max response, negative = inhibition does the source give for `COc1cc(/C=C2\C(=N)N3N=C(CC(=O)N4CCOCC4)SC3=NC2=O)cc(OC)c1OC` here?
Answer: Its max response, negative = inhibition is -14.2% (inactive).

Question: Which Potency does the source give for `CN(C)/C=C1/Nc2ccccc2C1=O` here?
Answer: Its Potency is 26.7 µM (active).

Question: `Cc1cc(NC(=O)CSC2=NS(=O)(=O)c3cc(Cl)ccc3N2)no1` was tested. Which max response, negative = inhibition did it give?
Answer: The max response, negative = inhibition was -2.92% (inactive).

Question: Which max response, negative = inhibition does the source give for `Cc1ccc(Cc2c(-c3ccccc3)nc3ccc(Cl)cn23)cc1` here?
Answer: Its max response, negative = inhibition is -1.42% (inactive).

Question: For `COc1ccc(Cl)cc1NC(=O)CCS(=O)(=O)c1cc2c(cc1C)NC(=O)CO2`, which max response, negative = inhibition is on record?
Answer: The max response, negative = inhibition was -11.9% (inactive).

Question: For `O=[N+]([O-])c1ccccc1S(=O)(=O)Nc1cccc2cccnc12`, which max response, negative = inhibition is on record?
Answer: Its max response, negative = inhibition is -7.49% (inactive).

Question: How did the max response, negative = inhibition turn out when `CN1OC[C@@H]2CN(S(=O)(=O)c3cccc4ccccc34)[C@H](c3ccc(N4CCCCC4)cc3)C[C@@H]21` was run?
Answer: The max response, negative = inhibition was -17.2% (inactive).

Question: For `CCCCN1CC(C)(C)[C@H](CC(=O)Nc2ccc(Br)cc2)C1=O`, which max response, negative = inhibition is on record?
Answer: The max response, negative = inhibition was 2.01% (inactive).

Question: Which max response, negative = inhibition does the source give for `O=C(COc1ccccc1)Nc1ccc(F)cc1` here?
Answer: The max response, negative = inhibition was -17.9% (inactive).

Question: How did the max response, negative = inhibition turn out when `CCCCc1c(-c2ccc(Br)cc2)ncn1CCc1ccccc1OC` was run?
Answer: The max response, negative = inhibition was 3.4% (inactive).

Question: `Cc1cccc(S(=O)(=O)N(C)C[C@H]2OCc3cnnn3CCCC(=O)N([C@@H](C)CO)C[C@H]2C)c1` was tested. Which max response, negative = inhibition did it give?
Answer: The max response, negative = inhibition was -16.9% (inactive).

Question: How did the max response, negative = inhibition turn out when `CN1OC[C@@H]2CN(C(=O)C(C)(C)C)[C@H](c3ccc(-n4ccnc4)cc3)C[C@@H]21` was run?
Answer: The max response, negative = inhibition was -0.5% (inactive).

Question: `NNC(=O)c1cnn(-c2ccccc2)c1C(F)(F)F` was tested. Which max response, negative = inhibition did it give?
Answer: Its max response, negative = inhibition is -2.55% (inactive).

Question: Which max response, negative = inhibition does the source give for `CCSc1nc(O)c(C(c2cccc(OC)c2)c2c(O)nc(SCC)[nH]c2=O)c(=O)[nH]1` here?
Answer: Its max response, negative = inhibition is -21.7% (inactive).

Question: With `O=C(Nc1ccc2c(c1)OCCO2)C(C1CC1)N1CCC(Cc2ccccc2)CC1` (stereo not drawn) as the compound, how does the max response, negative = inhibition read?
Answer: Its max response, negative = inhibition is 1.88% (inactive).

Question: How did the max response, negative = inhibition turn out when `COc1ccc(-c2ccc(CN3C(CC(C)C)C(=O)N(Cc4cn(CC5CCCCC5)nn4)CCS3(=O)=O)cc2)cc1` (stereo not drawn) was run?
Answer: Its max response, negative = inhibition is -10.4% (inactive).

Question: For `CC(C)C[C@H]1CNC(=O)C(=O)N1C[C@@H]1CCCN1C[C@H](Cc1ccccc1)N1C[C@H](CC(C)C)N(CC2CCCCCC2)C(=O)C1=O`, which max response, negative = inhibition is on record?
Answer: The max response, negative = inhibition was 2.6% (inactive).

Question: For `OC(c1ccccc1)(c1ccccc1)C1CCN(CCCOc2ccccc2)CC1`, which max response, negative = inhibition is on record?
Answer: Its max response, negative = inhibition is 0.305% (inactive).

Question: `Cc1c(Br)cc(C(=O)N2CCCCCC2)c(C)c1C` was tested. Which max response, negative = inhibition did it give?
Answer: Its max response, negative = inhibition is -5.8% (inactive).

Question: How did the max response, negative = inhibition turn out when `CCCCNC(=O)c1nc(C2CCN(S(=O)(=O)c3ccc(F)c(F)c3)CC2)oc1-c1cccc(C(F)(F)F)c1` was run?
Answer: The max response, negative = inhibition was -2.64% (inactive).

Question: For `Cc1ccc(-n2c(N)c(C(=O)N3CCOCC3)sc2=S)c(C)c1`, which Potency is on record?
Answer: Its Potency is 18.9 µM (active).

Question: How did the Potency turn out when `Oc1c(C(c2ccccn2)N2CCOCC2)ccc2cccnc12` (stereo not drawn) was run?
Answer: Its Potency is 9.47 µM (active).

Question: For `O=C(NCCS(=O)(=O)N1CCN(c2ccccc2F)CC1)c1ccc(Br)o1`, which Potency is on record?
Answer: Its Potency is 15 µM (active).

Question: Which max response, negative = inhibition does the source give for `Clc1cccc(Cc2c(-c3cccc(Cl)c3)nc3ccc(Cl)cn23)c1` here?
Answer: Its max response, negative = inhibition is -13.7% (inactive).

Question: Which max response, negative = inhibition does the source give for `CN1CCN(CCCNC(=O)c2ccc(/C=C3\Oc4ccccc4N(Cc4ccc(Cl)cc4)C3=O)cc2)CC1` here?
Answer: The max response, negative = inhibition was -4.87% (inactive).
